Our source for the outcome and AC50 values is PubChem BioAssay (EPA / NIEHS).

Molecules are shown by their SMILES. Where a structure was tested more than once in an assay, its records may differ in their call. The source made the active and inactive calls. The calls were made as follows: active = hit-call score of the fitted dose curve at least 0.9, where 1 is the maximum; inactive = score below 0.9.

Details in all cases: primary human HUVEC with PBMC; actives raise or lower the signal
Read-out in assay [1]: Macrophage colony-stimulating factor (MCSF), CSF1 (gene 1435)
Briefly: BSK_LPS_MCSF: BioMAP Diversity Plus: LPS Assay for Macrophage colony-stimulating factor (MCSF) Biomarker Activity (AID 2283083). The method in brief:
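HUVEC + PBMC co-culture (human primary), 24 h post-dose; M-CSF by ELISA; gain/loss of signal fitted bidirectionally vs DMSO baseline.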

Read-out in assay [2]: Tissue Factor, F3 (gene 2152)
Briefly: BSK_LPS_TissueFactor: BioMAP Diversity Plus: LPS Assay for Tissue Factor Biomarker Activity (AID 2283084). The method in brief: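 HUVEC/PBMC co-culture, LPS-activated; CD142 ELISA read 24 h post-dose; bidirectional curve fit vs DMSO negative control.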

Read-out in assay [3]: Tumor necrosis factor (Homo sapiens) (UniProt P01375)
Briefly: BSK_LPS_TNFa: BioMAP Diversity Plus: LPS Assay for Tumour Necrosis Factor alpha (TNFa) Biomarker Activity (AID 2283085).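 As to AC50: TNFa protein level quantified by ELISA in the co-culture.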 The method in brief: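 TNFa was quantified by ELISA in LPS-activated co-cultures of human endothelial cells and PBMC, 24 h post-dosing. Both increases and decreases versus DMSO were fitted.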

Read-out in assay [4]: Vascular cell adhesion molecule 1 (VCAM1), VCAM1 (gene 7412)
Briefly: BSK_LPS_VCAM1: BioMAP Diversity Plus: LPS Assay for Vascular cell adhesion molecule 1 (VCAM1) Biomarker Activity (AID 2283086). The method, boiled down: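 VCAM-1 quantified by ELISA in an LPS-activated co-culture of human endothelial cells and peripheral blood mononuclear cells, read 24 h post-treatment. Fitted in both directions versus DMSO; parallel SRB staining flags overt cytotoxicity.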

Read-out in assay [5]: CD38, CD38 (gene 952)
Briefly: BSK_SAg_CD38: BioMAP Diversity Plus: SAg Assay for CD38 Biomarker Activity (AID 2283087). The method, boiled down: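 CD38 quantified by ELISA (fluorescence) in a superantigen-activated endothelial cell–PBMC co-culture at 24 h post-dose. Activity fitted in both directions relative to DMSO; parallel SRB and Alamar Blue cytotoxicity read-outs.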

Read-out in assay [6]: CD40, CD40 (gene 958)
Briefly: BSK_SAg_CD40: BioMAP Diversity Plus: SAg Assay for CD40 Biomarker Activity (AID 2283088). The method in brief:
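HUVEC/PBMC co-culture, 24 h post-dose; CD40 by ELISA, fluorescence intensity; bidirectional fit vs DMSO negative control.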

Read-out in assay [7]: CD69, CD69 (gene 969)
Briefly: BSK_SAg_CD69: BioMAP Diversity Plus: SAg Assay for CD69 Biomarker Activity (AID 2283089).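 As to AC50: cell surface CD69 protein quantified by ELISA with fluorescence detection.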 The method in brief:
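HUVEC co-cultured with PBMC were dosed with chemical, and CD69 was measured by ELISA with fluorescence read-out 24 h later. Bidirectional curve fitting used DMSO as negative control and activity baseline.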

Read-out in assay [8]: Monocyte Chemoattractant Protein-1 (MCP1), CCL2 (gene 6347)
Briefly: BSK_SAg_MCP1: BioMAP Diversity Plus: SAg Assay for Monocyte Chemoattractant Protein-1 (MCP1) Biomarker Activity (AID 2283090). The method, boiled down: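 Values derive from bidirectional fitting of ELISA-measured MCP1 against DMSO controls. Readings were taken 24 h after dosing human vascular endothelial cells co-cultured with peripheral blood mononuclear cells under superantigen stimulation.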

Read-out in assay [9]: E-selectin (Homo sapiens) (UniProt P16581)
Briefly: BSK_SAg_Eselectin: BioMAP Diversity Plus: SAg Assay for Eselectin Biomarker Activity (AID 2283091). The method in brief:
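E-selectin ELISA readout at 24 h post-dosing in human umbilical vein endothelial cell/PBMC co-culture; gain or loss of signal fitted relative to DMSO baseline.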

Read-out in assay [10]: Monokine induced gamma interferon (MIG), CXCL9 (gene 4283)
Briefly: BSK_SAg_MIG: BioMAP Diversity Plus: SAg Assay for Monokine induced gamma interferon (MIG) Biomarker Activity (AID 2283092). The method in brief: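 HUVEC plus human PBMC co-culture, chemicals dosed and MIG (CXCL9) quantified by ELISA at 24 h. Bidirectional curve fitting against DMSO as negative control and baseline, so both gain and loss of signal count as activity.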

The term AC50 denotes the midpoint of the concentration-response curve, whichever way the signal moves.

Sequence of E-selectin (Homo sapiens) (P16581 whole entry, looked up): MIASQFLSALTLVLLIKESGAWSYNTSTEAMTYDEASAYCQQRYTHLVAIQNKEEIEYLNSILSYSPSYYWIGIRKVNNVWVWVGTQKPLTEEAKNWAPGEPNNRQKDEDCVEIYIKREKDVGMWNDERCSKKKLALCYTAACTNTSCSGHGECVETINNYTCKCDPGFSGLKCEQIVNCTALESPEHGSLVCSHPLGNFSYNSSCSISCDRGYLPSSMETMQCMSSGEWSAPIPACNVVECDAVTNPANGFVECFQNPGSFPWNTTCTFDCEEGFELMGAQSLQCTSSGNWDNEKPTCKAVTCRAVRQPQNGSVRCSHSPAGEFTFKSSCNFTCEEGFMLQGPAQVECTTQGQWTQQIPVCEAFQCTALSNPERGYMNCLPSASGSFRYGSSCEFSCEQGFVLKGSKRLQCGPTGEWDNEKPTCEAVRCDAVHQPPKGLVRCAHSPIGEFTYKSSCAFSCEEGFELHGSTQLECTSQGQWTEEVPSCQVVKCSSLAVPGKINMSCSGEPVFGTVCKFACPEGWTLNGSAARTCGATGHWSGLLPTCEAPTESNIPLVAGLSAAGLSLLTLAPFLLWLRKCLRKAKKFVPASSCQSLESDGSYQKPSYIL
Sequence of Tumor necrosis factor (Homo sapiens) (P01375 whole entry, looked up): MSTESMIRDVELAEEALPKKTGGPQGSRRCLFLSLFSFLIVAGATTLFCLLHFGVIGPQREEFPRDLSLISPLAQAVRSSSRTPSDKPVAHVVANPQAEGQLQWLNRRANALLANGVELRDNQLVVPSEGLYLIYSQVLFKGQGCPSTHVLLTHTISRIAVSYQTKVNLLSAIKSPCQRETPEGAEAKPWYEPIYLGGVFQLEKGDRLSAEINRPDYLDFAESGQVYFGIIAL

In the case of `CC(C)=CC1C(C(=O)OCc2cccc(Oc3ccccc3)c2)C1(C)C` (stereo not drawn), the outcome in [1], in assay [2], in assay [3], in [4], in assay [5] and in assay [6] was inactive. For the same molecule, the result in assay [7], in [8] and in assay [10] was inactive. In addition, the AC50 in assay [9] was 6.45 µM (active).

For the molecule `Clc1cccc(Cl)c1`, the result in assay [1], in [2], in assay [3], in assay [5], in [6] and in assay [7] was inactive. Further, the outcome in assay [8], in [9] and in [10] was inactive.

With `Cc1ccccc1OP(=O)(Oc1ccccc1)Oc1ccccc1`, the AC50 is 20 µM (active) in assay [1]; 20 µM (active) in [5]; 28.3 µM (active) in assay [6]; 28.1 µM (active) in assay [7]; 20 µM (active) in assay [8]; 30.9 µM (active) in [9]. Also, the outcome in assay [2], in [3] and in [10] was inactive.

Consider `N#CCCC(Br)(C#N)CBr` (stereo not drawn), for which the AC50 is 10.6 µM (active) in assay [1]; 21.4 µM (active) in assay [2]; 13 µM (active) in [3]; 9.05 µM (active) in assay [4]; 10.2 µM (active) in assay [5]; 11.2 µM (active) in assay [6]. For the same molecule, the AC50 in assay [7] is 17 µM (active); in assay [8] it was 20 µM (active); in assay [9] it was 20 µM (active); in [10], 30 µM (active).

In the case of `CCOP(=S)(OCC)OP(=S)(OCC)OCC`, the result in assay [1], in assay [2], in [3], in [6], in assay [8] and in assay [10] was inactive. Further, the AC50 in assay [5] is 31.8 µM (active); in assay [7], 30.1 µM (active); in assay [9], 35.4 µM (active).

In the case of `CC1(C)[C@H](C(=O)O[C@H](C#N)c2cccc(Oc3ccccc3)c2)[C@@H]1/C=C(\Cl)C(F)(F)F`, the outcome in assay [1], in assay [2], in assay [3], in assay [4], in [5] and in assay [7] was inactive. The result in [8], in assay [9] and in assay [10] was inactive. The AC50 in [3] was 2.79 µM (active); in [5] it was 5.06 µM (active); in [6], 4.51 µM (active); in assay [7] it was 3.39 µM (active).

As to `O=C(CCl)NCO`, the result in [1], in assay [2], in assay [3], in [4], in assay [5] and in assay [6] was inactive. In addition, the outcome in assay [7], in assay [8], in assay [9] and in assay [10] was inactive.

Consider `NC(=O)CCl`, for which the result in assay [1], in assay [2], in assay [3], in assay [5], in assay [6] and in [7] was inactive. Also, the outcome in assay [8], in assay [9] and in assay [10] was inactive.

For the molecule `O=C1C=CC(=O)c2ccccc21`, the AC50 in assay [1] is 1.82 µM (active); in assay [2], 1.52 µM (active); in [3], 0.623 µM (active); in assay [4], 2 µM (active); in [5], 1.04 µM (active); in assay [6], 2.17 µM (active). The AC50 is 0.836 µM (active) in assay [7], 2.39 µM (active) in assay [8], 1.12 µM (active) in assay [9] and 1.53 µM (active) in [10].

As for `CCC(C)(C#N)N=NC(C)(C#N)CC` (stereo not drawn), the outcome in assay [1], in [2], in assay [3], in assay [4], in assay [5] and in [6] was inactive. In addition, the result in [7], in assay [8], in assay [9] and in assay [10] was inactive.

On to `CCCCOC(=O)COC(=O)c1ccccc1C(=O)OCCCC`, for which the result in [1], in [2], in assay [3], in [4], in assay [5] and in [6] was inactive. Moreover, the result in assay [7], in assay [8], in assay [9] and in assay [10] was inactive.

`O=C(O)COc1cc(Cl)c(Cl)cc1Cl`: the result in [1], in assay [2], in assay [3], in assay [4], in [5] and in assay [6] was inactive. The result in [7], in [8], in assay [9] and in assay [10] was inactive.

For the molecule `Cc1cc(C)cc(C)c1`, the result in [1], in assay [2], in assay [3], in assay [4], in assay [5] and in assay [6] was inactive. In addition, the outcome in [7], in assay [8], in assay [9] and in assay [10] was inactive.

With `Cc1ccc2nc3sc(=O)sc3nc2c1`, the outcome in assay [1], in assay [2], in [3], in assay [7], in assay [8] and in assay [10] was inactive. For the same molecule, the AC50 was 7.61 µM (active) in assay [4], 6.68 µM (active) in assay [5], 6.41 µM (active) in assay [6] and 8.11 µM (active) in assay [9].

Take `[Cl][Sn]([c]1ccccc1)([c]1ccccc1)[c]1ccccc1`: the AC50 in assay [1] was 0.138 µM (active); in assay [2], 0.308 µM (active); in [3], 0.134 µM (active); in assay [5], 0.141 µM (active); in assay [6], 0.146 µM (active); in assay [7], 0.176 µM (active). Besides, the results for the AC50 in [8], in assay [9] and in assay [10] were 0.327 µM (active), 0.227 µM (active) and 0.259 µM (active), respectively.

In the case of `Cc1ccc(OP(=O)(Oc2ccc(C)cc2C)Oc2ccc(C)cc2C)c(C)c1`, the AC50 in assay [1] was 10.7 µM (active); in [3], 34.1 µM (active); in assay [6], 20 µM (active); in assay [7] it was 20 µM (active); in [8], 5.89 µM (active). Further, the outcome in [2], in assay [4], in assay [5], in assay [9] and in [10] was inactive.
